About 5,700 (36%) of roughly 16,000 compounds were called active. Another 24% or so got no clear call; they are omitted. The call rests on the fitted dose curve; in most records, active means well fitted curve in the direction sought with a large enough effect; inconclusive means small, poorly fitted or top-dose-only effect, or effect the other way; inactive means no such curve, though single readings can be large or run the other way. The list shows a part of the results.
On the % scale 0 is the no-effect control and ±100 the full control effect.

In this assay the target is Cytochrome P450 1A2 (Homo sapiens) (UniProt P05177). Nature of the assay: Cytochrome panel assay with activity outcomes. To be noted: recombinant CYP, pro-luciferin dealkylation, luminescence, p450-cyp1a2; series mostly up to 57.1 µM.
Sequence of Cytochrome P450 1A2 (Homo sapiens) (P05177 whole entry, looked up): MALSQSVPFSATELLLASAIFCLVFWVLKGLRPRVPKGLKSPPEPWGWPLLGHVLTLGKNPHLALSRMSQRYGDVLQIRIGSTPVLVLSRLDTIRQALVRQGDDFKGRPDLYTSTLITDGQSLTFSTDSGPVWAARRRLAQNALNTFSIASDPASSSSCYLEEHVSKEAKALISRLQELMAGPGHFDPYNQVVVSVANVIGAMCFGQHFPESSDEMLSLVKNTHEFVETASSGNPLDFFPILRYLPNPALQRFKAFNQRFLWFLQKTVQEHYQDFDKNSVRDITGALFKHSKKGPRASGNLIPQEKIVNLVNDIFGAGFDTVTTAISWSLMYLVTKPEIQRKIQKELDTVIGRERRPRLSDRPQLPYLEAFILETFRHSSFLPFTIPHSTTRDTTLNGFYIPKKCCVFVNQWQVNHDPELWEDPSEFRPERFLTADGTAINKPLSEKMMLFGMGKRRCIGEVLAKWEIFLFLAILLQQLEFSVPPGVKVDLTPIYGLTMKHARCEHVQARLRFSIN
On to `Cc1c(C(=O)NC2CCCc3ccccc32)oc2ccc(S(=O)(=O)N3CCOCC3)cc12` (configuration not stated), for which the AC50 result is “inactive”.

In the case of `CC(=O)N1CCC2(CC1)CN(c1ccccc1)C2`, the AC50 entry is “inactive”.

Turning to `CC(C)On1c(SC(C)C)nc2ccccc2c1=O`, the AC50 was 2 µM (active). In the case of `Cc1ccc(S(=O)(=O)c2nc(S(=O)(=O)c3ccc(C)cc3)c(NCc3ccco3)s2)cc1`, the AC50 entry is “inactive”. In the case of `CC1(C)Cc2ccccc2C(NNC(=O)c2ccncc2)=N1`, the AC50 was 10 µM (active). Same read-out and setting: next, `CCNc1ccc(Br)cc(C(=O)/C=C/c2ccc3c(c2)OCO3)c1=O`: 22.4 µM (active). As to `O=C(N/N=C/c1ccncc1)c1cc2c(ccc3ccccc32)o1`, the AC50 was 0.355 µM (active). Turning to `COC(=O)c1cc(NC(=O)/C=C/c2ccc3c(c2)OCO3)cc(C(=O)OC)c1`, the AC50 was 12.6 µM (active). Still for that read-out and setting: next, `CCC1(C)Cc2c(sc3nnn(CC(=O)Nc4ccc(C)cc4)c(=O)c23)CO1` (configuration not stated): 14.1 µM (active); `COc1ccc(S(=O)(=O)Nc2ccc(F)cc2)c(C)c1C`: 14.1 µM (active); `CCCCCC1=C2CNC(CCC)(C(=O)OC)C=C2C(C)C1=O` (configuration not stated): 31.6 µM (active). With `N#Cc1cccc(-c2cncnc2NCc2cccs2)c1`, the AC50 was 1.58 µM (active). As for `O=C(Nc1ccc(Cl)c(Cl)c1)N1CCC(N2CCCCC2)CC1`, the AC50 entry is “inactive”. On the same count and under the same terms, in the case of `OCCNc1nc(SCc2ccccc2)nc2sc3c(c12)CCC3` it was 1 µM (active); in that of `O=C(O)/C=C\C(=O)Nc1cccc2c1-c1ccccc1C2=O`, 2.51 µM (active). The same measure, in the same setting: in the case of `Cc1ccc(OCC(=O)NNC(=O)CCC(=O)Nc2ccc(C)cc2C)cc1` it was “inactive”; in that of `COc1ccc(/C=N/NC(=O)c2cccc([N+](=O)[O-])c2)cc1OS(=O)(=O)c1ccc(C)cc1`, “inactive”; in that of `Cn1c(-c2sc(=S)n(-c3ccccc3)c2N)nc2ccccc21`, 0.708 µM (active).

Turning to `Cc1cc(C)c(C#N)c(Oc2ccccc2)n1`, the AC50 is 3.16 µM (active).

With `C/C(=N\NC(=O)c1cccc(Br)c1)c1ccc(Br)cc1`, the half-maximal activity concentration (AC50) is 0.282 µM (active). Consider `Clc1ccccc1-c1ccc2ncnc(NCCN3CCOCC3)c2c1`, for which the AC50 was 5.01 µM (active). Still for that read-out and setting: next, `CNC(=S)NNC(=O)c1sccc1OCc1ccc(C)cc1`: 5.01 µM (active); `CCOC(=O)CSc1nc(-c2ccccc2)nc2ccccc12`: 0.501 µM (active).

Take `N[C@H](CCC(=O)N[C@H](CSN=O)C(=O)NCC(=O)O)C(=O)O`: the AC50 result is “inactive”. On to `C[N@+]1(CCC(=O)c2ccccc2)CC[C@H]2CC[C@H](C2)C1`, for which the activity, negative = inhibition is -19% [at 11.4 µM] (inactive).

Turning to `Cc1ccc(C(=O)Nc2cc3c(oc2=O)CCCC3=O)cc1`, the AC50 is 14.1 µM (active). With `CN[C@@H]1[C@H](O[C@@H]2O[C@H](CO)[C@@H](N)[C@H](O)[C@@H]2O)O[C@H]2C[C@@H](N)[C@@H](O[C@H]3[C@@H](O)[C@H](O)[C@H](N)C[C@@H]3N)O[C@H]2[C@H]1O`, the activity, negative = inhibition was -8.22% [at 25.6 µM] (inactive). As for `COc1ccc(C2CC(C(F)(F)F)n3nc(C(=O)N(C)Cc4cn(C)nc4C)c(Cl)c3N2)cc1` (configuration not stated), the AC50 result was “inactive”. Consider `C[C@H]1CN(CCO)CCN1c1ccccc1`, for which the activity, negative = inhibition is -18.4% [at 11.4 µM] (inactive). With `CN(C)CCCn1cnc2cc(Cl)c(Cl)cc21`, the activity, negative = inhibition is -19.9% [at 2.29 µM] (inactive). For the molecule `OC(COCC1COc2ccccc2O1)CN1CCN(c2ccccc2F)CC1` (configuration not stated), the AC50 entry was “inactive”. Regarding `O=C(O)C1CCC(=O)N(C2CC2)C1c1ccccc1` (configuration not stated), the AC50 result was “inactive”. Same read-out and setting: next, `Cc1ccc(OCC(=O)Nc2ccc(S(=O)(=O)Nc3onc(C)c3C)cc2)cc1`: “inactive”; `O=C(Nc1ccc(F)cc1)c1ccc(-n2ccnc2)nc1`: 0.501 µM (active); `CCCC[C@@H]1C[C@H]1C(NC(=O)c1cccs1)c1ccc(C(F)(F)F)cc1` (some centres not stated): 2 µM (active). Same read-out and setting: in the case of `COc1ccccc1NC(=O)c1cnc2n(c1=O)CCS2` it was 2.24 µM (active); in that of `CCCCOc1ccc(CN2CCC(O)CC2)cc1`, “inactive”. In the case of `COc1cccc(Nc2ncc3nc(-c4cccs4)c(=O)n(CCC#N)c3n2)c1`, the AC50 is 2.51 µM (active).

With `OC[C@@H]1O[C@@H](N2CCN([C@@H]3O[C@@H](CO)[C@@H](O)[C@H](O)[C@H]3O)CC2)[C@@H](O)[C@H](O)[C@H]1O`, the activity, negative = inhibition was -9.68% [at 2.29 µM] (inactive). `O=C(COc1ccc(Br)cc1)Nc1ccc([N+](=O)[O-])cn1`: the AC50 was 2 µM (active).

With `COc1ccc2[nH]c3cc4c(=O)c5cc(OC)ccc5[nH]c4cc3c(=O)c2c1`, the activity, negative = inhibition is -6.02% [at 2.29 µM] (inactive).

Consider `O=C(CN(Cc1ccccc1Cl)C(=O)c1ccc(CN2CCOCC2)o1)NCC1CCCO1` (configuration not stated), for which the AC50 entry was “inactive”. As for `COC(=O)N1CCC2(CC1)CN(c1ccccc1)C2`, the AC50 result is “inactive”.

For `CO[C@H]1COC(=O)[C@@H](CCSC)NC(=O)C/C=C\[C@@H](C)[C@H](OC)COC(=O)[C@@H](OCc2ccccc2)/C=C\[C@@H]1C`, the activity, negative = inhibition was -4.15% [at 11.4 µM] (inactive). On the same count and under the same terms, next, `O=C1[C@@H]2[C@@H](C(=O)N1c1ccc(OCc3ccccc3)cc1)[C@@H]1c3ccccc3[C@@H]2[n+]2ccccc21`: -19.6% [at 11.4 µM] (inactive); `CC(=O)OC[C@H]1O[C@@H](O/N=C\[C@@H](C)[C@H](OCc2ccccc2)C(C)C)[C@H](OC(C)=O)[C@@H](OC(C)=O)[C@H]1OC(C)=O`: -8.7% [at 11.4 µM] (inactive). Turning to `CCN1CCc2c(sc(NC(=O)c3ccc(S(=O)(=O)N4CCOCC4)cc3)c2C(=O)OC)C1`, the AC50 entry was “inactive”. On the same count and under the same terms, in the case of `CSc1nc(O)c(Cc2ccccc2)c(=O)[nH]1` it was “inactive”; in that of `CC1(C)CCC2=C(O1)c1ccccc1C(=O)C2=O`, 3.98 µM (active). Same read-out and setting: in the case of `CCC(C)N1C(=O)S/C(=C/c2ccc(Sc3nc4ccccc4[nH]3)o2)C1=O` (configuration not stated) it was 2 µM (active); in that of `Cc1ccc(NC(=O)NNS(=O)(=O)c2ccc(Br)cc2)cc1`, “inactive”; in that of `COc1ccc(/C=C/C(=O)Nc2nc(C)cc(C)n2)cc1OC`, 5.01 µM (active). The same measure, in the same setting: in the case of `CN(C)C(=O)Oc1cccc([N+](C)(C)C)c1` it was “inactive”; in that of `O=C1CCCN1CC(CN1CCOCC1)Sc1nnnn1-c1ccccc1` (configuration not stated), “inactive”.

As for `CCOC(=O)c1ccc(NC(=O)CC2NCCNC2=O)cc1` (configuration not stated), the AC50 entry was “inactive”. Consider `Cn1c(=O)c2c(ncn2CCO)n(C)c1=O`, for which the AC50 result is “inactive”.

Turning to `Cc1noc(C)c1-c1nccc(-n2ccnc2)n1`, the AC50 is 0.2 µM (active). Take `Cc1cnn(CCC(=O)NNC(=S)Nc2ccc(F)cc2)c1`: the AC50 result is “inactive”. The same measure, in the same setting: next, `Cn1nc(-c2ccc(N3CCOCC3)c(NS(=O)(=O)c3ccc(Cl)cc3)c2)c2ccccc2c1=O`: “inactive”; `O=C(c1cc(C(F)(F)F)cc(C(F)(F)F)c1)N1CCC2(CC1)CN(c1ccccn1)C2`: “inactive”. On the same count and under the same terms, in the case of `Cc1ccccc1-c1cncnc1Nc1ccccc1` it was 15.8 µM (active). Still for that read-out and setting: in the case of `Cc1c(N(C)CS(=O)(=O)O)c(=O)n(-c2ccccc2)n1C` it was “inactive”.

`Cc1cc(NCCO)c2ccccc2n1`: the AC50 result was “inactive”. On the same count and under the same terms, in the case of `Cc1ccccc1-c1nccc(NCCN2CCOCC2)n1` it was 5.01 µM (active); in that of `O=C(Nc1cccn2ncnc12)c1ccc(Cl)cc1Cl`, “inactive”; in that of `Brc1ccc(-c2nnc(-c3ccccc3)c(N3CCSCC3)n2)cc1`, 1.26 µM (active). For `CCOc1ccc(CC(C(N)=O)C(N)=O)cc1CN(C)C`, the AC50 result is “inactive”. The same measure, in the same setting: next, `CC(C)Cn1c(-c2ccc(Cl)cc2)cnc1SCC(=O)N1CCOCC1`: 12.6 µM (active). On the same count and under the same terms, in the case of `CCOc1cc2[nH]c(=O)n(CCC(=O)NCc3ccc(OC)cc3)c(=O)c2cc1OCC` it was “inactive”.

With `CC(C)Cn1c(-c2nn(C)cc2Cl)n[nH]c1=S`, the AC50 is 25.1 µM (active).

As for `COc1ccc(Oc2c(C=O)c3ccccc3n2C)cc1`, the concentration at half-maximal activity (AC50) is 14.1 µM (active). Turning to `NCS(=O)(=O)O`, the activity, negative = inhibition is -5.62% [at 2.29 µM] (inactive). As to `C/C(CCC(=O)OC[C@@H]1O[C@H](C#Cc2ccccc2)C=C[C@@H]1Oc1ccc(C)cc1)=N/O[C@@H](C)CN1CCCc2nc(C)c(C)cc21`, the activity, negative = inhibition is -8.42% [at 11.4 µM] (inactive). Regarding `C1CCC(N=C(NC23CC4CC(CC(C4)C2)C3)N2CCOCC2)CC1`, the AC50 entry is “inactive”. Same read-out and setting: next, `CSc1nc(C2CC2)cc(-c2cccs2)c1C#N`: 0.316 µM (active); `O=C(NCc1cccnc1)C1COc2ccccc2O1` (configuration not stated): 15.8 µM (active); `COC(=O)CCC(=O)Nc1cccc(C(=O)Nc2cccc(Cl)c2)c1`: 4.47 µM (active). As for `Cc1nc(SCC(=O)NCCc2ccc(Cl)cc2)nc(C)c1C`, the AC50 is 20 µM (active). On to `c1cncc(CNc2ncn[nH]2)c1`, for which the activity, negative = inhibition was -7.88% [at 11.4 µM] (inactive). For `O=c1n(-c2ccccc2)c(=O)n2n1CC[C@H]1/C(=N\OCc3ccccc3)[C@H]3O[C@@H]3[C@@H](O)[C@@H]12`, the activity, negative = inhibition is -12.4% [at 11.4 µM] (inactive). On the same count and under the same terms, in the case of `O=C(Nc1ccc2ncccc2c1)Nc1ccc2ncccc2c1` it was -28.5% [at 2.29 µM] (inactive); in that of `OCCNc1ncnc2nc[nH]c12`, -5.82% [at 11.4 µM] (inactive). As for `O=C(O)C1CCCCC1C(=O)Nc1cc(Cl)ccc1Cl` (configuration not stated), the AC50 entry was “inactive”.

Consider `CCOC(=O)N1N=C(c2ccccc2)CC1(O)C(F)(F)F` (configuration not stated), for which the AC50 was 15.8 µM (active).

Regarding `O=C(O)c1cc(=O)[nH]c(SCc2ccccc2)n1`, the activity, negative = inhibition is -12% [at 11.4 µM] (inactive). On to `CN(Cc1ccco1)c1ncnc2ccc(-c3ccccc3C(F)(F)F)cc12`, for which the AC50 is 5.01 µM (active).

With `COc1ccccc1CNc1ncncc1-c1ccccc1Cl`, the AC50 was 10 µM (active). The same measure, in the same setting: next, `COCCn1c(Cc2ccccc2)nnc1SCc1nc2ccccc2c(=O)[nH]1`: “inactive”; `COc1ccccc1-c1nc(N2CCN(C)CC2)c2ccccc2n1`: 12.6 µM (active); `COc1ccccc1CCn1c(=O)c(-c2cn(C)c3ccccc23)nc2cncnc21`: 1.26 µM (active). For `N[C@H](CCCC(=O)O)C(=O)O`, the AC50 result is “inactive”.

Turning to `COc1cccc(NC(=O)COC(=O)c2c3c(nc4ccccc24)CCC(C)C3)c1` (configuration not stated), the AC50 was 2.51 µM (active).
